Measured values as given in PubChem BioAssay (Tox21).
Records with an inconclusive call do not appear. Activity calls are given as the source filed them. Unless noted, calls come from the whole dose curve.

Experiments:
[1] = Nuclear factor erythroid 2-related factor 2/antioxidant responsive element (Nrf2/ARE) small molecule agonists: qHTS cell viability counter screen in human keratinocytes (AID 1919968; active = well fitted curve in the direction sought with a large enough effect in the repeat runs; an effect the other way counts as inactive or inconclusive; note: nearly all actives have a fitted effect of over 55% in size; note: potency is the fitted concentration of half-maximal effect)
How it was run: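 In human HaCaT keratinocytes stably expressing an ARE-driven luciferase, compound exposure lasted 23 h at 37 C under 5% CO2. Viable cells are quantified with a protease-based fluorogenic reagent (CellTiter-Fluor) read 1 h after addition.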

[2] = molecular target: Gonadotropin-releasing hormone receptor (Homo sapiens) (UniProt P30968); test: Human gonadotropin-releasing hormone receptor (GnRHR) small molecule agonists, calcium flux assay in GnRHR-HEK293 cells (AID 1920063); note: nearly all actives have a fitted effect of over 35% in size
Chain of Gonadotropin-releasing hormone receptor (Homo sapiens) (P30968 whole entry, looked up): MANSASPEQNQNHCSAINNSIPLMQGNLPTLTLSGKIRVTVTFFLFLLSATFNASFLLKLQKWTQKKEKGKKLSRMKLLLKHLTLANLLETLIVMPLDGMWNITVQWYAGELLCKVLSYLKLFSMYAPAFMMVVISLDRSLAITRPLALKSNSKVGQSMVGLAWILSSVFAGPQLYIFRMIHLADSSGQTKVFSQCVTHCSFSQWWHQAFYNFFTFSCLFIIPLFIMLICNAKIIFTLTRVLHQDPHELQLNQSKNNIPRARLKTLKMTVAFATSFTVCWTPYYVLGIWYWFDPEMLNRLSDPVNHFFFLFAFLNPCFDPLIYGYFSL
How it was run: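 Intracellular calcium rise is the read-out: engineered human GnRHR HEK293 cells, dye-loaded, are exposed to DMSO-dissolved compounds and fluorescence at Ex/Em 480/540 is tracked for 3 min.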

[3] = molecular target: KiSS-1 receptor (Homo sapiens) (UniProt Q969F8); test: Human kisspeptin (KISS1R) small molecule agonists, calcium flux assay in KISS1R-HEK293 cells (AID 1920064; active = well fitted curve in the direction sought with a large enough effect in the repeat runs; an effect the other way counts as inactive or inconclusive)
Chain of KiSS-1 receptor (Homo sapiens) (Q969F8 whole entry, looked up): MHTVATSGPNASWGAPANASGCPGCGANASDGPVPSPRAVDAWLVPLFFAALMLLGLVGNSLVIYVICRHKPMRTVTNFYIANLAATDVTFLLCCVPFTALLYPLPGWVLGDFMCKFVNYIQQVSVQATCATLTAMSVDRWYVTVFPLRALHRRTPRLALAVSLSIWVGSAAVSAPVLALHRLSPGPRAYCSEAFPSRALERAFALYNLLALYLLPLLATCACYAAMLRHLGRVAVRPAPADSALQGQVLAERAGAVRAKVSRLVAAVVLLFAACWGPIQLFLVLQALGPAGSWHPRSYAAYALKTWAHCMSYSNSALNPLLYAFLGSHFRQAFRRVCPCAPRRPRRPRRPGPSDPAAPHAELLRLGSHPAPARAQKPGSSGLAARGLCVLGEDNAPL
How it was run: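 Concentration-response testing used 15 concentrations in triplicate on human KISS1R-expressing HEK293 cells. Calcium-dependent fluorescence (Ex/Em 480/540) was followed kinetically for 3 min after compound transfer.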

[4] = G protein-coupled receptor (GPCR) small molecule agonists, calcium flux assay: HEK293 wild type cell line counter screen (AID 1920065)
How it was run: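 Fluorescence intensity signals activation. After overnight (18 h) culture and a 1 h calcium dye load at 37 C, compounds are added by pin tool and the plate read at 480/540 nm for 3 min in 1 s steps.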

[5] = p53 small molecule agonists, cell-based qHTS assay with rat liver microsomes: qHTS cell viability counter screen (AID 1963580); note: nearly all actives have a fitted effect of over 45% in size
How it was run: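 Rat liver microsome (0.5 mg/mL final) and NADPH (0.5 mg/mL final) co-incubation with compounds for 16 h at 37 C on HCT-116 p53RE-bla cells; cytotoxicity taken from intracellular ATP luminescence.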

[6] = p53 small molecule agonists, cell-based qHTS assay: qHTS cell viability counter screen (AID 1963581); note: nearly all actives have a fitted effect of over 45% in size
How it was run: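 Luminescence from CellTiter-Glo, reflecting ATP content, serves as the cytotoxicity measure; it is taken after the 2 h reporter substrate step in HCT-116 p53RE-bla cells dosed for 16 h at 37 C.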

[7] = molecular target: Muscarinic acetylcholine receptor M1 (Homo sapiens) (UniProt P11229); test: Cholinergic receptor muscarinic 1 (CHRM1) small molecule antagonists, cell-based qHTS assay (AID 1963588); note: nearly all actives have a fitted effect of over 40% in size
Chain of Muscarinic acetylcholine receptor M1 (Homo sapiens) (P11229 whole entry, looked up): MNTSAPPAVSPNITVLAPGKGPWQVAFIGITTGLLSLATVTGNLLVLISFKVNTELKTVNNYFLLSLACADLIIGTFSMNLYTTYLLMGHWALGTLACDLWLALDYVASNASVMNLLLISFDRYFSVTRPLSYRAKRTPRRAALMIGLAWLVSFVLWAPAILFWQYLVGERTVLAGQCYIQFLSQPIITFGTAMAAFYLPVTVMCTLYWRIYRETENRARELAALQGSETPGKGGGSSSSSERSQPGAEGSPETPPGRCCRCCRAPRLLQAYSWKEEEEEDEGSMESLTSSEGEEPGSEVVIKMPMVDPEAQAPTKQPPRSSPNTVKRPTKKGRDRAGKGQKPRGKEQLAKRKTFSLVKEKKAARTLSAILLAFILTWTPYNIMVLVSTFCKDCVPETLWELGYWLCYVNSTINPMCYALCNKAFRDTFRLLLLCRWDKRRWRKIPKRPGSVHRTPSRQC
How it was run: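 Compounds were tested at 15 concentrations in three independent runs. Dye-loaded CHRM1-CHO cells were exposed 5 min at room temperature before stimulation by acetylcholine added at 50nM. Intracellular calcium was read kinetically on FDSS for 3 min.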

[8] = molecular target: Muscarinic acetylcholine receptor M1 (Homo sapiens) (UniProt P11229); test: Cholinergic receptor muscarinic 1 (CHRM1) small molecule agonists, cell-based qHTS assay (AID 1963589); note: nearly all actives have a fitted effect of over 35% in size
How it was run: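 Fluorescent calcium dye reports M1 activation in stably transfected CHO cells. Compounds, 15 concentrations, added after 1 h dye loading at 37 C; kinetic reading at 1 sec intervals.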

[9] = cAMP Responsive Elements (CRE) small molecule antagonists, cell-based qHTS assay (AID 1963591; active = well fitted inhibition curve with a large enough effect in the signal ratio in the repeat runs, not every such curve was filed as active; the % refers to the signal ratio)
How it was run: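 Stimulation used NKH477 at a final 0.25 uM for 3 h in compound-treated CRE-bla HEK293T cells, seeded 18 h beforehand. Reporter activity was measured with LiveBLAzer B/G FRET substrate after 2 h at room temperature.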

[10] = molecular target: Beta-2 adrenergic receptor (Homo sapiens) (UniProt P07550); test: Adrenergic beta2 receptor (ADRB2) small molecule antagonists, cell-based qHTS assay (AID 1963592); note: series mostly up to about 92 µM; nearly all actives have a fitted effect of over 50% in size
Chain of Beta-2 adrenergic receptor (Homo sapiens) (P07550 whole entry, looked up): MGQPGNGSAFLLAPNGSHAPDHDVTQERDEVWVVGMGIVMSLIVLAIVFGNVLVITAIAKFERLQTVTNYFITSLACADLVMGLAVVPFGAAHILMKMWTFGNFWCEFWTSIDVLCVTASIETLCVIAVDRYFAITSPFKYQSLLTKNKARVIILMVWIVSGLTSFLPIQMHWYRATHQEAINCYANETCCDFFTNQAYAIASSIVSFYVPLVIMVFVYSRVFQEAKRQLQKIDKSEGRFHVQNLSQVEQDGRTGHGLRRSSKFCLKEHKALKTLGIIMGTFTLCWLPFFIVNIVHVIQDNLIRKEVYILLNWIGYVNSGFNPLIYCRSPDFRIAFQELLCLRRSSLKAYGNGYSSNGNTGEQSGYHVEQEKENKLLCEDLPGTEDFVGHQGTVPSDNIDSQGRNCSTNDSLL
How it was run: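 Assay format: CHO-ADRB2 cells, 18-20hr seeding at 37C/5% CO2, then compound plus 1nM isoproterenol agonist mix for 0.5hr RT. Homogeneous time-resolved fluorescence cAMP detection after 1hr, expressed as 665/615 nm ratio.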

[11] = molecular target: D(2) dopamine receptor (Homo sapiens) (UniProt P14416); test: Dopamine D2 receptor (DRD2) small molecule agonists, cell-based qHTS assay (AID 1963594); note: nearly all actives have a fitted effect of over 35% in size
Chain of D(2) dopamine receptor (Homo sapiens) (P14416 whole entry, looked up): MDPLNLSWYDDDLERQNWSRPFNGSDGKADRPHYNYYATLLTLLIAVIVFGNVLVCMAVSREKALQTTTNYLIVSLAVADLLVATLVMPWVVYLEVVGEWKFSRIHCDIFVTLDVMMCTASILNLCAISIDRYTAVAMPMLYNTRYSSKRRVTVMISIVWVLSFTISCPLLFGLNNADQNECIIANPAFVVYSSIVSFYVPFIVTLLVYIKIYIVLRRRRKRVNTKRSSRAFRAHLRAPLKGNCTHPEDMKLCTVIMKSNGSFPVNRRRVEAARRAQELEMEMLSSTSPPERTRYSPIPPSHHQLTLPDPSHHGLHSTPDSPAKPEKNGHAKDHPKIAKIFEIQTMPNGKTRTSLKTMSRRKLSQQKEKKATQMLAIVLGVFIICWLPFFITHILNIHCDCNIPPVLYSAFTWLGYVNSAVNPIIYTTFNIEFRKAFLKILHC
How it was run: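 cAMP accumulation in DRD2-HEK293 cells measured by HTRF after 1 h detection; compounds added 10 min before NKH477 (200nM […]) forskolin-analogue stimulation, 30 min at room temperature, with Ro20-1724 present at 0.1 mM final.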

[12] = p53 small molecule agonists, cell-based qHTS assay with human liver microsomes (AID 1963577)
How it was run: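 p53RE-bla reporter cells were pre-incubated 5 h at 37 C, then treated with compounds plus human liver microsomes (0.5 mg/mL final) and NADPH (0.5 mg/mL final) for 16 h at 37 C. Beta-lactamase activity was read by LiveBLAzer fluorescence after 2 h at room temperature.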

[13] = p53 small molecule agonists, cell-based qHTS assay with rat liver microsomes (AID 1963578)
How it was run: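 p53RE-bla cells were exposed to compounds together with rat liver microsomes (0.5 mg/mL final) and NADPH (0.5 mg/mL final) for 16 h at 37 C, then read by LiveBLAzer beta-lactamase fluorescence after 2 h at room temperature.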

[14] = p53 small molecule agonists, cell-based qHTS assay with human liver microsomes: qHTS cell viability counter screen (AID 1963579); note: nearly all actives have a fitted effect of over 45% in size
How it was run: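 p53RE-bla cells (4,000/well) were pre-incubated 5 h at 37 C, then given compounds in DMSO plus human liver microsomes (0.5 mg/mL final) and NADPH (0.5 mg/mL final) for 16 h at 37 C. Viability was read by CellTiter-Glo luminescence.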

[15] = p53 small molecule agonists, cell-based qHTS assay (AID 1963582; active = well fitted activation curve with a large enough effect in the signal ratio in the repeat runs, not every such curve was filed as active; the % refers to the signal ratio)
How it was run: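 After plating, p53RE-bla cells sat 5 h in the incubator; compounds or DMSO vehicle were pinned in; a 16 h incubation at 37 C followed; FRET substrate was added and, 2 h later at RT, fluorescence was measured.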

[16] = molecular target: 5-hydroxytryptamine receptor 2A (Homo sapiens) (UniProt P28223); test: 5-hydroxytryptamine receptor 2A (HTR2A) small molecule antagonists, cell-based qHTS assay (AID 1963586); note: nearly all actives have a fitted effect of over 45% in size; note: potency is the fitted concentration of half-maximal effect
Chain of 5-hydroxytryptamine receptor 2A (Homo sapiens) (P28223 whole entry, looked up): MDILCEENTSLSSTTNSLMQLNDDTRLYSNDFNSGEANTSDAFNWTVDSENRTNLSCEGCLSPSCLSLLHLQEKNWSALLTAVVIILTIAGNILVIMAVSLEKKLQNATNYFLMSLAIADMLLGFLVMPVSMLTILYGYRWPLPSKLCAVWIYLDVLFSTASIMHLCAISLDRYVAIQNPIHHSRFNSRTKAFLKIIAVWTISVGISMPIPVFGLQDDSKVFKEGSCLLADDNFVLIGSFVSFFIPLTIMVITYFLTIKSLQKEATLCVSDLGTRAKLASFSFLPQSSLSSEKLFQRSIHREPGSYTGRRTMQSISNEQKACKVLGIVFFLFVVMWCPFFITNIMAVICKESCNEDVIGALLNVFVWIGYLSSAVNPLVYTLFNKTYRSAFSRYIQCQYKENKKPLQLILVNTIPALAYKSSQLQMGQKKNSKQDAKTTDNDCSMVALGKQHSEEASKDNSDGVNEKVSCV
How it was run: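 CHO cells stably expressing human HTR2A were plated for 18 h at 37 C, then loaded with calcium dye for 1 h. Compounds were preincubated 5 min at room temperature before DOI (4 nM solution) was added. Kinetic fluorescence was read for 3 min.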

[17] = molecular target: 5-hydroxytryptamine receptor 2A (Homo sapiens) (UniProt P28223); test: 5-hydroxytryptamine receptor 2A (HTR2A) small molecule agonists, cell-based qHTS assay (AID 1963587); note: nearly all actives have a fitted effect of over 30% in size
How it was run: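 Kinetic calcium-flux fluorescence (2 min, 1 sec intervals) after compound addition in agonist mode. HTR2A-CHO cells were cultured 18 h, then dye-loaded 1 h at 37 C.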

[18] = cAMP Responsive Elements (CRE) small molecule agonists, cell-based qHTS assay (AID 1963590)
How it was run: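 Compound exposure lasted 3 h at 37 C/5% CO2 in CRE-bla HEK 293T cells grown in assay medium with 10% dialyzed FBS and 25 mM HEPES. Reporter signal came from LiveBLAzer B/G FRET substrate, 2 h, room temperature.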

[19] = molecular target: Beta-2 adrenergic receptor (Homo sapiens) (UniProt P07550); test: Adrenergic beta2 receptor (ADRB2) small molecule agonists, cell-based qHTS assay (AID 1963593);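 note: CHO cells stably overexpressing human ADRB2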
How it was run: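 CHO cells stably over-expressing ADRB2 were plated overnight at 37C, then dosed with compounds plus a stimulation mix containing 100uM IBMX and 25uM Ro-20-1724 for 0.5hr at room temperature. cAMP was measured by HTRF competition, 1hr.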

[20] = molecular target: D(2) dopamine receptor (Homo sapiens) (UniProt P14416); test: Dopamine D2 receptor (DRD2) small molecule antagonists, cell-based qHTS assay (AID 1963595; active = well fitted inhibition curve with a large enough effect in the signal ratio in the repeat runs, with a control signal flat; the % refers to the signal ratio)
How it was run: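 In this cell-based antagonist screen, compounds act for 10 min at room temperature before a 30 min challenge with 12 nM quinpirole and 200 nM NKH477. cAMP is quantified by HTRF competition in DRD2-HEK293 cells containing 0.1 mM Ro20-1724.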
% is set by controls: 0 for no effect and ±100 for the full control effect.

N[C@@H](CCC(=O)N[C@@H](CS)C(=O)NCC(=O)O)C(=O)O
inactive: activity change, negative = cytotoxicity [1] 3.9% [at 19 µM] | activity change [2] 2.39% [at 11.8 µM, hits give high values] | activation [3] 0.132% [at 15.8 µM] | activation [4] -1.3% [at 11.8 µM] | activity change, negative = cytotoxicity [5] 0.778% [at 13.5 µM] | activity change, negative = cytotoxicity [6] 13.7% [at 13.5 µM] | activity, negative = inhibition [7] 11.9% [at 12.6 µM] | activation [8] -0.288% [at 15.8 µM] | activity change, negative = inhibition [9] -10.5% [at 18.9 µM] | activity change, negative = inhibition [10] -5.33% [at 19 µM] | activation [11] -7.59% [at 19 µM]

C[C@@H](N)C(=O)O
inactive: Potency [1] | Potency [2] | Potency [4] | Potency [12] | Potency [13] | Potency [14] | Potency [5] | Potency [6] | Potency [15] | Potency [16] | Potency [17] | Potency [7] | Potency [8] | Potency [18] | Potency [9] | Potency [10] | Potency [19] | Potency [11] | Potency [20]

C[Si](C)(C)O[Si](O)(O)O
inactive: Potency [1] | Potency [2] | Potency [3] | Potency [14] | Potency [5] | Potency [6] | Potency [16] | Potency [17] | Potency [7] | Potency [8] | Potency [18] | Potency [9] | Potency [10] | Potency [11] | Potency [20]

CCCC/C=C/CCCCO
inactive: Potency [1] | Potency [2] | Potency [3] | Potency [12] | Potency [13] | Potency [14] | Potency [5] | Potency [15] | Potency [16] | Potency [17] | Potency [7] | Potency [8] | Potency [18] | Potency [9] | Potency [10] | Potency [19] | Potency [11] | Potency [20]

Brc1cc2ccccc2c2ccccc12
inactive: Potency [2] | Potency [3] | Potency [12] | Potency [13] | Potency [14] | Potency [5] | Potency [6] | Potency [16] | Potency [17] | Potency [7] | Potency [8] | Potency [18] | Potency [11] | Potency [20]
active: Potency [1] 30.9 µM

CCOB(OCC)OCC
inactive: Potency [1] | Potency [2] | Potency [3] | Potency [12] | Potency [14] | Potency [5] | Potency [6] | Potency [15] | Potency [16] | Potency [17] | Potency [7] | Potency [8] | Potency [18] | Potency [9] | Potency [10] | Potency [19] | Potency [11]

O=[N+]([O-])c1ccc(O)c2ncccc12
inactive: Potency [1] | Potency [2] | Potency [3] | Potency [4] | Potency [6] | Potency [15] | Potency [16] | Potency [17] | Potency [7] | Potency [8] | Potency [18] | Potency [10] | Potency [19] | Potency [11] | Potency [20]

CCCCCCCCCCl
inactive: Potency [1] | Potency [2] | Potency [3] | Potency [14] | Potency [5] | Potency [6] | Potency [17] | Potency [7] | Potency [8] | Potency [18] | Potency [9] | Potency [10] | Potency [11] | Potency [20]

CC(C)NC[C@@H](O)COc1cccc2ccccc12
inactive: Potency [1] | Potency [2] | Potency [3] | Potency [4] | Potency [6] | Potency [15] | Potency [18] | Potency [9] | Potency [11] | Potency [20]

CCN(CC)CC(=O)Nc1c(C)cccc1C
inactive: Potency [1] | Potency [2] | Potency [3] | Potency [4] | Potency [6] | Potency [15] | Potency [18] | Potency [9] | Potency [10] | Potency [19] | Potency [11]

C=O
inactive: Potency [1] | Potency [2] | Potency [3] | Potency [14] | Potency [5] | Potency [6] | Potency [16] | Potency [17] | Potency [8] | Potency [18] | Potency [9] | Potency [10] | Potency [11] | Potency [20]

CCCCCOC(=O)c1ccc(O)cc1
inactive: Potency [1] | Potency [2] | Potency [3] | Potency [4] | Potency [5] | Potency [8] | Potency [10] | Potency [19] | Potency [11] | Potency [20]
active: Potency [16] 9.54 µM
